Data reported in PubChem BioAssay AID1775 (NMMLSC, 2009).
“And” between values parts separate entries of the source, which are not always exact repeats. Equal values may be shown once. The campaign covered roughly 220,000 compounds. About 820 (0.37%) were called active. Rule as the data show it: active = fluorescence above about 47; inactive = the rest. What follows is part of a selection rich in actives, with near analogues and random picks from the rest.

Assay: green autofluorescence of compounds with avidin beads – biophysical, 488/530 nm, flow cytometry, artefact control, profiling panel (AID 1775)
Conditions: compound fluorescence 488/530 nm, at 10 µM, hits give high values
In the case of `CC(C)/C=N/NC(=O)c1cc(Br)ccc1O`, the fluorescence (KMESF) is reported as 2 (inactive). With `CC(=O)N(OCc1ccc(OC(C)C)c(Cl)c1)C(C)=O` the fluorescence (KMESF) was 8 (inactive). With `COc1cc(/C=C/C(=O)OCC(=O)N2CCOCC2)ccc1OCC#N` the fluorescence (KMESF) was 10 (inactive). For `O=S(=O)(NCCc1csc(-c2ccccc2)n1)c1cccnc1`, the fluorescence (KMESF) was 5 (inactive). With `Nc1c(-c2ccc(F)cc2)cnc2ncnn12` the fluorescence (KMESF) was 76 (active). In the case of `Fc1cccc(CSc2nnc3ccc(-c4ccncc4)nn23)c1`, the fluorescence (KMESF) is reported as 6 (inactive). For `O=C(NNS(=O)(=O)c1ccc(F)cc1)c1cnccn1`, the fluorescence (KMESF) was 10 (inactive). For `CCOC(=O)c1c(/N=C/c2cc(C)ccc2O)sc2c1CCC2`, the fluorescence (KMESF) was 14 (inactive). In the case of `Cc1ccc(N/C=C/C(=O)c2ccccc2)cc1C`, the fluorescence (KMESF) is reported as 14 (inactive). In the case of `CN(C)S(=O)(=O)Oc1ccccc1C(=O)Nc1ccccc1Cl`, the fluorescence (KMESF) is reported as 81 (active). For `CC1Cc2ccccc2N1S(=O)(=O)c1ccc(Cl)nc1` (centres undefined), the fluorescence (KMESF) was 4 (inactive). For `Cc1[nH]nc(SCC(=O)NCC(C)C)c1[N+](=O)[O-]`, the fluorescence (KMESF) was 6 (inactive). For `CCOC(=O)C(C)Sc1nnc(CSc2nc3nc(C)cc(C)n3n2)o1` (centres undefined), the fluorescence (KMESF) was 15 (inactive). With `O=C(O)Cc1csc(-c2cccc(Oc3ccccc3)c2)n1` the fluorescence (KMESF) was 6 (inactive) and 3 (inactive). For `CCCCCCCCCCCCC(NC(C)=O)(C(=O)OCC)C(=O)OCC`, the fluorescence (KMESF) was 6 (inactive). With `CCOc1ccc(Br)cc1CSC(=N)N` the fluorescence (KMESF) was 8 (inactive). In the case of `CCN(CC)C(=O)CC(c1ccc2c(c1)OCO2)c1c(OC)cc(OC)c2c(-c3ccccc3)cc(=O)oc12` (centres undefined), the fluorescence (KMESF) is reported as 8 (inactive). In the case of `Cn1c(SCc2c(F)cccc2Cl)nnc1-c1cnccn1`, the fluorescence (KMESF) is reported as 1 (inactive). With `Cc1nnc(Nc2ccccc2F)s1` the fluorescence (KMESF) was 5 (inactive). In the case of `CC(O)c1nc2ccccc2n1Cc1ccc([N+](=O)[O-])cc1` (centres undefined), the fluorescence (KMESF) is reported as 7 (inactive). In the case of `Cn1c(=O)c2c(ncn2CCc2ccccc2)n(C)c1=O`, the fluorescence (KMESF) is reported as 11 (inactive). For `COc1cc(CO)c(C2(CO)CCCC2)cc1OC`, the fluorescence (KMESF) was 36 (inactive). In the case of `N=C(N)SCc1cccc2ccccc12`, the fluorescence (KMESF) is reported as 68 (active). For `CCCn1c(SCC(=O)N2CCc3ccccc32)nnc1-c1ccncc1`, the fluorescence (KMESF) was 7 (inactive). With `Cc1cccc(N2CC(C)Cn3c2nc2c3c(=O)n(CC(=O)OCc3ccccc3)c(=O)n2C)c1` (centres undefined) the fluorescence (KMESF) was 5 (inactive). For `COc1ccc(NC(=O)C2C3C=CC(C3)C2C(=O)NCc2ccccn2)c(OC)c1` (centres undefined), the fluorescence (KMESF) was 27 (inactive). In the case of `COc1ccc(N2CC(C)Cn3c2nc2c3c(=O)n(Cc3ccccc3F)c(=O)n2C)c(OC)c1` (centres undefined), the fluorescence (KMESF) is reported as 54 (active). For `O=C(NCc1csc(-c2cccs2)n1)C1CC1`, the fluorescence (KMESF) was 2 (inactive). With `Cc1ccccc1N(C(=O)Cc1cccs1)C(C(=O)NC1CCCCC1)c1cn(C)nc1C` (centres undefined) the fluorescence (KMESF) was 12 (inactive). With `CC(C)=CC(=O)Nc1nnc(-c2ccc(F)cc2)s1` the fluorescence (KMESF) was 71 (active). For `O=C(Cc1c(F)cccc1Cl)N1CCN(C(=O)c2ccco2)CC1`, the fluorescence (KMESF) was 91 (active). In the case of `O=C1CS(=O)CN1c1ccc(Oc2ccccc2)cc1` (centres undefined), the fluorescence (KMESF) is reported as 9 (inactive). In the case of `O=C(CCCCn1c(=O)[nH]c2ccccc2c1=O)NCc1ccc2c(c1)OCO2`, the fluorescence (KMESF) is reported as 81 (active). With `COc1ccc(/C(=N\O)c2nccc3cc(OC)c(OC)cc23)cc1OC` the fluorescence (KMESF) was 7 (inactive). For `CN(CCOc1ccccc1)Cc1nc2cc(Cl)ccc2c(=O)[nH]1`, the fluorescence (KMESF) was 19 (inactive). For `c1ccc2c(CSCc3nc4ccccc4[nH]3)cccc2c1`, the fluorescence (KMESF) was 9 (inactive). For `CN=C(c1ccccc1)c1c(C)cccc1C`, the fluorescence (KMESF) was 1 (inactive). For `COCCCn1c(-c2cccs2)nc2nc3ccccc3nc21`, the fluorescence (KMESF) was 6 (inactive). With `CCOC(=O)c1cc2c(=O)[nH]c(C(Cl)(Cl)Cl)nc2o1` the fluorescence (KMESF) was 5 (inactive). With `COc1ccc(-c2nnn(CC(=O)N(CCO)C(C(=O)NC3CCCC3)c3ccc(F)cc3)n2)cc1` (centres undefined) the fluorescence (KMESF) was 12 (inactive). For `COC(=O)c1cn(C(=O)c2ccc(Cl)cc2)c2ccccc12`, the fluorescence (KMESF) was 4 (inactive). For `O=C(Cc1c[nH]c2ccccc12)OCCOC(=O)Cc1c[nH]c2ccccc12`, the fluorescence (KMESF) was 21 (inactive). In the case of `CC(CNC(=O)c1ccc(Br)o1)NC(=O)c1ccc(Br)o1` (centres undefined), the fluorescence (KMESF) is reported as 48 (active). With `O=C(Cc1cccs1)Nc1cccc(-c2nc3ccccc3[nH]2)c1` the fluorescence (KMESF) was 14 (inactive). For `Cc1cccc(N2CCN(Cc3c(C)n(C)n(-c4ccccc4)c3=O)CC2)c1C`, the fluorescence (KMESF) was 16 (inactive). For `CC(C)(C)OC(=O)N/N=C/c1cn(-c2ccccc2)nc1-c1cccnc1`, the fluorescence (KMESF) was 13 (inactive). With `Cc1ccc(CN2C(=O)N/C(=C/c3cc(C)n(-c4ccccn4)c3C)C2=O)cc1` the fluorescence (KMESF) was 16 (inactive). With `COC/C=C/C1=CC2=CC(=O)C(C)(OC(=O)CCC(=O)OC)C(=O)C2=CO1` (centres undefined) the fluorescence (KMESF) was 10 (inactive). In the case of `CC(C)CC(=O)N1CCC(O)(CS(=O)(=O)Cc2ccccc2)CC1`, the fluorescence (KMESF) is reported as 7 (inactive).
